The source made the active and inactive calls. Calls come from the whole dose curve. Numbered stars: 1 amine (or outer) side, 2 acyl side, 3 side chain; on linkers, the order of the positions; unused ones are H or OH. Bridge positions count the residues as written; N and C are the ends. Square brackets hold non-standard residues; d marks the D form. Peptide text beside a SMILES is read from it. I, II: the chains in the order shown. Actinocin(9to1) = Cc1c2oc3c(C)ccc(C(=O)[*:1])c3nc-2c(C(=O)[*:2])c(N)c1=O; NMeV = CN[CH](C(=O)O)C(C)C; Sar = CNCC(=O)O
Test: qHTS profiling of Chloroquine Analogs as inhibitors of Plasmodium falciparum (3D7) proliferation
Details: activity change, negative = inhibition: at 28.7 µM (top of the series) unless noted
Description: Plasmodium falciparum is a virulent malarial parasite that kills 1-2 million people worldwide each year. Transmitted by mosquitoes, the sporozoite form of the parasite enters the blood stream to infect hepatocytes, where they become merozoites that infect red blood cells (erythrocytes). Within erythrocytes, merozoites begin a […] cycle of growth and division, after which the parasite is released to infect new red blood cells. Gametocytes, which form within erythrocytes as well, circulate in the bloodstream and are ingested by the mosquito, thereby completing the life cycle. To profile malarial isolates for differential chemical responses and to identify inhibitors of malarial growth, an assay that measures P. falciparum growth and replication within erythrocytes was employed. This assay uses a DNA binding fluorescent dye (SYBR Green) to detect parasite DNA following cell lysis. Because mature erythrocytes lack DNA, only Plasmodium-derived DNA is detected.
The SYBR Green viability assay was adapted from a method described previously (Plouffe et al., 2008). For screening 3 ul culture medium was dispensed into 1536 well black clear bottom plates (Aurora Biotechnologies) using a Multidrop Combi (Thermo Fisher Scientific Inc.), 23 nL compounds in DMSO were added by a pin tool (Kalypsys), and 5 ul of erythrocytes infected with P. falciparum (0.3% parasitemia, 2.5% hematocrit final concentration) were added. The plates were incubated at 37 C in a humidified incubator in 5% CO2 for 72 h, and 2 ul lysis buffer (20 mM Tris HCl, 10 mM EDTA, 0.16% saponin, 1.6% triton X, 10X SYBR Green I supplied as 10,000X […] by Invitrogen) was added to each well. The plates were mixed for 25 sec with gentle shaking and incubated overnight at room temperature in the dark. The following morning, fluorescence intensity at 485(14) nm excitation and 535(25) nm emission wavelengths was measured on an EnVision (Perkin Elmer) plate reader. Plate reads were normalized relative to the control inhibitor (0.29 uM artemisinin) and vehicle (DMSO) wells present on each plate and then corrected by an algorithm using vehicle-only control plates at the beginning and end of the compound plate stack.

Row | Structure (SMILES) | activity change, negative = inhibition | Potency
1 | COCC(=O)O[C@]1(CCN(C)CCCc2nc3ccccc3[nH]2)CCc2cc(F)ccc2[C@@H]1C(C)C | -102% | 
2 | C[C@@H]1[C@@H](CC(C[C@H]2O[C@@H]3O[C@]4(C)CC[C@@H]5[C@H](C)CC[C@@H]([C@H]2C)[C@@]35OO4)C(=O)NCc2ccc(F)cc2)O[C@@H]2O[C@]3(C)CC[C@H]4[C@H](C)CC[C@@H]1[C@@]24OO3 (some centres not stated) | -101% | 
3 | Cc1nc2c(C#N)cccc2n1-c1ccc(C(=O)NC2CC2)s1 | -100% | 
4 | CCc1ccc(OCc2ccccc2C(=O)Nc2ccc3nc(C)cc(N)c3c2)cc1 | -101% | 
5 | C[C@@H]1[C@@H](C(=O)C[C@H]2O[C@@H]3O[C@]4(C)CC[C@@H]5[C@H](C)CC[C@@H]([C@H]2C)[C@@]35OO4)O[C@@H]2O[C@]3(C)CC[C@H]4[C@H](C)CC[C@@H]1[C@@]24OO3 |  | 1.7 nM (active)
6 | CC[C@@H](C)[C@H]1O[C@]2(CC[C@H]1C)C[C@@H]1C[C@@H](CC=C(C)[C@@H](O[C@H]3C[C@H](OC)[C@@H](O[C@H]4C[C@H](OC)[C@@H](O)[C@H](C)O4)[C@H](C)O3)[C@@H](C)C=CC=C3CO[C@@H]4[C@H](O)C(C)=C[C@@H](C(=O)O1)[C@]34O)O2 | -99.9% | 
7 | CCCC(=O)O[C@]1(C(=O)CCl)[C@H](C)C[C@@H]2[C@H]3CCC4=CC(=O)C=C[C@]4(C)[C@@]3(F)C(=O)C[C@@]21C | -101% | 
8 | COc1ccc(CCN(C)CCCC(C#N)(c2ccc(OC)c(OC)c2)C(C)C)cc1OC (configuration not stated) |  | inactive
9 | CN1C[C@H](C(=O)N[C@]2(C)O[C@@]3(O)[C@@H]4CCCN4C(=O)[C@H](Cc4ccccc4)N3C2=O)C[C@@H]2c3cccc4[nH]cc(c34)C[C@H]21 |  | 530 nM (active)
10 | C[C@@H]1[C@@H](CC(C[C@H]2O[C@@H]3O[C@]4(C)CC[C@@H]5[C@H](C)CC[C@@H]([C@H]2C)[C@@]35OO4)C[S+](=O)([O-])c2ccc(COC(=O)N(C)C)cc2)O[C@@H]2O[C@]3(C)CC[C@H]4[C@H](C)CC[C@@H]1[C@@]24OO3 (some centres not stated) |  | inactive
11 | C=CC(C)=C[C@@]1(C)SC(=O)C(C)=C1O |  | inactive
12 | CCN(CC)CCCC(C)Nc1ccnc2cc(Cl)ccc12 (configuration not stated) | -99% | 
13 | CN1CCN(CCCN2c3ccccc3Sc3ccc(S(=O)(=O)N(C)C)cc32)CC1 |  | 716 nM (active)
14 | C[C@H]1[C@@H](OC(=O)CCC(=O)O)O[C@@H]2OC3(C)CC[C@H]4[C@H](C)CC[C@@H]1[C@@]24OO3 | -101% | 
15 | Cc1c2oc3c(C)ccc(C(=O)NC4C(=O)NC(C(C)C)C(=O)N5CCCC5C(=O)N(C)CC(=O)N(C)C(C(C)C)C(=O)OC4C)c3nc-2c(C(=O)NC2C(=O)NC(C(C)C)C(=O)N3CCCC3C(=O)N(C)CC(=O)N(C)C(C(C)C)C(=O)OC2C)c(N)c1=O (configuration not stated) (I: TVP[Sar][NMeV] / II: TVP[Sar][NMeV]; ester I:1-I:C, II:1-II:C; linker I:N-II:N via Actinocin(9to1); configuration not given here) |  | 2.1 nM (active)
16 | COc1cccc(CCc2ccccc2OCC(CN(C)C)OC(=O)CCC(=O)O)c1 (configuration not stated) |  | 2980 nM (active)
17 | C/C(=C\c1csc(C)n1)[C@@H]1C[C@@H]2O[C@]2(C)CCC[C@H](C)[C@H](O)[C@@H](C)C(=O)C(C)(C)[C@@H](O)CC(=O)O1 |  | inactive
18 | CC1=CC(=O)c2ccccc2C1=O |  | inactive
19 | COc1cc(NC(C)CCCN)c2ncccc2c1 (configuration not stated) |  | 902 nM (active)

Row | Structure (SMILES) | activity change, negative = inhibition | Potency
20 | C[C@H]1Cc2c([nH]c3cc(Cl)c(F)cc23)[C@@]2(N1)C(=O)Nc1ccc(Cl)cc12 | -101% | 
21 | C=CCON=C(C[C@H]1O[C@@H]2O[C@]3(C)CC[C@@H]4[C@H](C)CC[C@@H]([C@H]1C)[C@@]24OO3)[C@H]1O[C@@H]2O[C@]3(C)CC[C@H]4[C@H](C)CC[C@@H]([C@@H]1C)[C@@]24OO3 | -102% | 
22 | CC(=O)N(O)CCCP(=O)(O)O |  | 266 nM (active)
23 | CC(C)(C)c1cc(O)c(CN)c(C(C)(C)C)c1 |  | 168 nM (active)
24 | CN1CC[C@H](CN2c3ccccc3Sc3ccccc32)C1 |  | inactive
25 | CNC(=O)c1cc(Oc2ccc(NC(=O)Nc3ccc(Cl)c(C(F)(F)F)c3)cc2)ccn1 | -100% | 
26 | CCCCCCCCCCOc1cc2c(=O)c(C(=O)OCC)c[nH]c2cc1OCC |  | inactive
27 | CN(C)c1ccc2nc3ccc(=[N+](C)C)cc-3sc2c1 |  | 4.3 nM (active)
28 | C[C@@H]1Cc2c([nH]c3cc(Cl)c(F)cc23)[C@]2(N1)C(=O)Nc1ccc(Cl)cc12 | -101% | 
29 | Clc1ccc(COC(Cn2ccnc2)c2ccc(Cl)cc2Cl)c(Cl)c1 (configuration not stated) | -97.6% [at 14.2 µM] | 
30 | CCCCN(CCCC)CC(O)c1cc(Cl)cc2c1-c1ccc(Cl)cc1C2=Cc1ccc(Cl)cc1 (configuration not stated) | -97.1% | 
31 | Cc1cccc(C)c1NC(=O)C(C)N (configuration not stated) |  | inactive
32 | C[C@H]1c2cccc(O)c2C(O)=C2C(=O)[C@]3(O)C(O)=C(C(N)=O)C(=O)[C@@H](N(C)C)[C@@H]3[C@@H](O)[C@@H]21 |  | 8410 nM (active)
33 | COc1cc(C=CC(=O)CC(=O)C=Cc2ccc(O)c(OC)c2)ccc1O |  | 8410 nM (active)
34 | CCCC[C@@H]1C[C@@H](C(=O)NC([C@H](C)Cl)[C@H]2O[C@H](S)[C@H](O)[C@@H](O)[C@@H]2O)N(C)C1 (some centres not stated) |  | inactive
35 | CCc1nc(N)nc(N)c1-c1ccc(Cl)cc1 | -98.9% | 
36 | C=C[C@@H]1CN2CC[C@@H]1C[C@H]2[C@H](O)c1ccnc2ccc(OC)cc12 | -98.6% | 
37 | C[C@H](N)CN1CCc2ccc(Br)cc21 |  | 1680 nM (active)

From PubChem BioAssay AID743325 (National Center for Advancing Translational Sciences (NCATS), 2014)
